Screening data deposited in PubChem by National Center for Advancing Translational Sciences (NCATS).
This is a sample that favours compounds with a hit; in the whole collection about 19% have one here.
Giardia kill: kills Giardia lamblia; Giardia lamblia trophozoite viability; activity change, % at 7.66 µM, hits read low; hit rate 0.15% among 340,000; AID 540267; in the data active = activity change below about -80%; inconclusive = between about -30% and that limit;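 note: parasites exposed to compound for two days anaerobically before the ATP read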
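Viability, read as ATP luminescence: trophozoites at 100 cells/well, compound added, 48 hrs anaerobic at 37 deg C, then 15-30 min room-temperature development before reading.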
TDP1 cell CPT: DT40-hTDP1 cell growth loss with CPT; chicken DT40 Tdp1-/-;hTDP1 cells + 20 nM CPT, ATP luminescence, 48 h; Potency, µM (top dose mostly 46.2 µM), for the others: top-dose activity change, negative = growth inhibition, hits mostly inhibitors; hit rate 12% among 420,000; note: potency is the fitted concentration of half-maximal effect; nearly all actives have a fitted effect of over 55% in size
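Cell growth measured by CellTiter-Glo luminescence after a minimum 48 h, 37 C compound exposure with 20 nM CPT in Tdp1-knockout DT40 cells stably expressing hTDP1, seeded 400/well; qHTS titration format.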
TDP1 cell noCPT: qHTS for Inhibitors of human tyrosyl-DNA phosphodiesterase 1 (TDP1): qHTS in cells in absence of CPT; DT40 Tdp1-/- hTDP1 cells, no CPT, ATP luminescence, 48 h; Potency, µM (doses to about 46.2 µM), for the others: top-dose activity change, negative = growth inhibition, usual class: inhibitors; hit rate 15% among 420,000; AID 686978, 2013; note: potency is the fitted concentration of half-maximal effect; nearly all actives have a fitted effect of over 55% in size
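Compound effects on proliferation are scored in DT40 Tdp1-/-;hTDP1 cells in the absence of CPT. ATP levels (CellTiter-Glo luminescence) are recorded after a ≥48 hr, 37 °C incubation.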
ELG1 repair inh: inhibitors of ELG1-dependent DNA repair in HEK293T cells; Potency, µM (doses to about 46.1 µM), for inactives: at the top dose activity change, negative = inhibition, hits mostly inhibitors; AID 504467; hit rate 2.3% among 330,000; HEK293T ELG1-luciferase reporter, luminescence, 16 h; DNA damage induced by 5-fluorouridine; note: potency is the fitted concentration of half-maximal effect; nearly all actives have a fitted effect of over 55% in size
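Reporter activity after DNA damage by 5-fluorouridine is monitored. Compound-treated cells incubate 16 hr at 37 °C, then ONE-Glo is added for 30 min before luminescence reading.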
IL1B secr inh: inflammasome signaling inhibition, IL-1 beta readout; hit rate 4.7% among 360,000; THP-1 LPS/ATP IL-1B secretion, AlphaLISA, 16 h; active compounds read low; activity change, % at 57.5 µM; in the data active = activity change below about -50%; inconclusive = mostly about -30% to -49%
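Secreted IL-1B measured by AlphaLISA bead assay after 16 h compound exposure of THP-1 cells; compounds (final up to 57.5 uM) added 1 h before LPS (250 ng/mL) and ATP (1.25 mM) stimulation; lower signal means less secretion.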
TDP1 inh: inhibitors of human tyrosyl-DNA phosphodiesterase TDP1; recombinant TDP1, AlphaScreen DNA substrate cleavage; Potency, µM (doses to about 130 µM), inactives show at the highest dose activity change, negative = inhibition, actives largely listed as inhibitors; hit rate 0.28% among 350,000; AID 485290; note: potency is the fitted concentration of half-maximal effect; nearly all actives have a fitted effect of over 40% in size
Target sequence (Q9NUW8 whole entry, looked up): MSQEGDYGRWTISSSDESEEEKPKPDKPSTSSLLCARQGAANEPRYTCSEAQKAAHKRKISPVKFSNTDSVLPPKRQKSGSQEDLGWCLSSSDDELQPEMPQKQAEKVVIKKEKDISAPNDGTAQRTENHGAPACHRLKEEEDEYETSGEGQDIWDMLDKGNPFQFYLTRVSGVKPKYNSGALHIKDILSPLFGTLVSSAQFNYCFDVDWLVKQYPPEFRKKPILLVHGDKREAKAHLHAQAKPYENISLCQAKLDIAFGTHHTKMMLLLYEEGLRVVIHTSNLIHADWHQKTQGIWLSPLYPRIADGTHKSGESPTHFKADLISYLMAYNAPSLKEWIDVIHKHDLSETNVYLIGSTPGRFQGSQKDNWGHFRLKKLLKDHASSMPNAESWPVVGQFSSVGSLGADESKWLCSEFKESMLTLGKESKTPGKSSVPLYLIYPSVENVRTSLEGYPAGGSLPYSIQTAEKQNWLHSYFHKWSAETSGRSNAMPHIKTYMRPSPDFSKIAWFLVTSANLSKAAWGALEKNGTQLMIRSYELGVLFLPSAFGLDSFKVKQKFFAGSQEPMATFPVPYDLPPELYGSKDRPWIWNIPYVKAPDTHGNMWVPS
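E. coli-derived human Tdp1, 1 nM final. Cpd preinc 15 min RT; substrate 15 nM final, 5 min RT; AS bead mix 10 ug/ml final, 10 min RT. Signal loss = tyrosine-FITC cleavage. No-enzyme wells = max signal.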
* = called active by the depositor; ? = inconclusive; . = not tested or not shown; [ ] = dose if it differs, or a comment. Unless noted, calls come from the whole dose curve; as a rule, active = well fitted curve in the direction sought with a large enough effect; inconclusive = small, poorly fitted or top-dose-only effect, or another doubt; inactive = no such curve, though single readings can be large; an effect the other way counts as inactive or inconclusive. % is set by controls: 0 for no effect and ±100 for the full control effect.

SMILES	Giardia kill	TDP1 cell CPT	TDP1 cell noCPT	ELG1 repair inh	IL1B secr inh	TDP1 inh
CCOc1ccc(-c2csc(Cn3c(CN4CCN(C)CC4)nc4ccccc4c3=O)n2)cc1	5	7.3µM*	8.2µM*	21µM*	-75*	5%
CC(C)Oc1ccc(CN2CCC2(C)C(=O)Nc2ccc3c(c2)OCO3)cc1 (stereo not given)	.	16µM*	?	.	-13	.
Cc1ccc2cc(C)c3nnc(SCC(=O)Nc4nc5c(s4)CCCC5)n3c2c1	.	.	.	?	.	0%
Cc1ccccc1NC(=O)Cn1c(=O)n(CCCCCC(=O)NCc2ccc3c(c2)OCO3)c(=O)c2sccc21	.	?	?	.	.	0%
Cc1ccc(-c2nc(-c3ccccn3)no2)cc1	-90*	7.3µM*	8.2µM*	?	0	4%
Cc1cc(Br)cn2c(Cc3ccsc3)c(-c3cccc(Cl)c3)nc12	.	-19%	?	.	7	.
COc1ccccc1Cc1c(C2CCCCC2)nc2c3ccccc3ccn12	.	?	?	.	26	.
COc1ccc(-n2nc3cc(C)c(NC(=O)COc4cccc(C)c4)cc3n2)cc1	.	6%	0%	.	.	-4%[12.3 µM]
CN(C)c1nc(-c2ccccc2)c2cnn(Cc3ccccc3)c2n1	11	?	-15%	?	-4	16µM*
CCN(CC)c1ccc(C(=O)OCC(=O)NC(C)(C)C)cc1	-2	?	?	-23%	24	1%
CCOc1cccc(-c2nn(-c3ccccc3)cc2/C=C(/C#N)C(=O)NCCCn2ccnc2)c1	-23	?	?	?	-99*	10%
O=C(CSc1nnc(-c2cccc(S(=O)(=O)N3CCOCC3)c2)n1C1CCCCCC1)NCc1ccccc1	-17	22µM*	?	?	-22	2%
O=C(CCc1ccccc1)c1ccc2c(c1)OCCCO2	-5	-9%	-2%	?	-23	.
O=C(COc1ccc([N+](=O)[O-])cc1)Nc1ccc(CN2CCOCC2)cc1	8	?	21µM*	?	11	2%
Fc1ccc(NC(=S)Nc2cccnc2)c(Cl)c1	13	10%	-6%	2%	34	-3%
COCc1cc(C)nc(N2CCN(Cc3ccccc3)CC2)c1C#N	16	-14%	-25%	-11%	20	4%
Cc1ccc(S(=O)(=O)N2CCOCC2)cc1C(=O)Nc1cc(S(=O)(=O)N2CCCCC2)ccc1O	-8	?	?	.	3	.
Cc1coc(C)c1C(=O)CC1(O)C(=O)N(Cc2ccccc2)c2ccccc21 (stereo not given)	9	16µM*	23µM*	.	-16	-1%
Cc1ccc(Nc2ncnc(N)n2)cc1C	3	-14%	5%	?	-11	5%
CC(C)Oc1cc(F)ccc1-c1cc(C(=O)Nc2cccc(C(F)(F)F)c2)[nH]n1	.	16µM*	?	.	-22	.
Cc1nc2sc(-c3ccccc3)cc2c(=O)[nH]1	?	?	?	?	24	-4%
CCCCCCCCCC[n+]1cccc(Br)c1	.	1.4µM*	5µM*	.	.	.
O=C(Nc1nnc(-c2cccs2)o1)c1cccc(Oc2ccccc2)c1	-17	10µM*	7.3µM*	-28%	27	11%
CCN(CC)S(=O)(=O)c1ccc2oc(C(=O)N3CCc4ccccc4C3)c(C)c2c1	-7	?	2.1µM*	?	-27	-1%
Cc1cccc(N2CCN(c3nc4ccccc4n4cnnc34)CC2)c1C	-10	26µM*	?	13%	6	2%
SMILES	Giardia kill	TDP1 cell CPT	TDP1 cell noCPT	ELG1 repair inh	IL1B secr inh	TDP1 inh
Brc1ccc([C@H]2C=C[C@H]3CCCN4CC[C@H]2[C@@H]3[C@]42CO2)cc1	.	18µM*	12µM*	.	?	.
Cc1ccc(-n2nc(C(=O)NCc3ccc(F)cc3Cl)c3c4ccccc4n(C)c3c2=O)cc1	.	-14%	?	.	.	0%
O=C(c1cc(COc2cccc3cnccc23)on1)N1CCCC(CCCO)C1 (stereo not given)	6	1.2µM*	0.65µM*	-8%	?	1%
COc1cc(C)ccc1OCc1cc(C(=O)NC(c2ccccn2)C(F)(F)F)no1 (stereo not given)	.	0.65µM*	?	.	-26	.
NS(=O)(=O)c1ccc(CCNC(=O)c2ccc([N+](=O)[O-])s2)cc1	-8	16µM*	?	13µM*	25	.
COc1cc(NC(=O)c2ccc([N+](=O)[O-])o2)ccc1NC(=O)c1cccs1	-102*	2.3µM*	3.7µM*	14%	-90*	5%
Cc1ccccc1Cn1c(=N)n(CC(=O)c2ccc([N+](=O)[O-])cc2)c2ccccc21	6	4.1µM*	5.2µM*	-2%	.	4%
Cc1cc(-c2ccccc2)nc(SCc2ccc(C(=O)O)o2)n1	-8	?	-16%	14%	28	-1%
CC1=CC(c2ccc(Cl)cc2)n2nc(NC(=O)CCCC(=O)O)nc2N1 (stereo not given)	-5	9%	5%	7%	-3	.
Cc1cc(C)nc(SCc2ccc(F)cc2)n1	2	2%	16%	?	0	0%
N=C1C2=C3Sc4ccccc4N3CCCC2=NN1c1cccc(S(=O)(=O)O)c1	3	-1%	-9%	?	7	-1%
CCCC(C(=O)NCCC(C)C)N(Cc1ccccc1)C(=O)c1snc(C(N)=O)c1N (stereo not given)	-17	18µM*	?	?	-22	.
CCn1c(C(=O)NCc2ccccc2Br)cc2oc3ccccc3c21	-11	21µM*	-93%	.	.	1%
CCOc1ccc(Nc2ncnc3c2cnn3Cc2ccccc2)cc1	-6	?	-26%	?	-15	5%
